Compound activity as filed in PubChem BioAssay.
Shown are actives, neighbours in structure and some others; about 2.8% of the full set was active somewhere.
Beta2AR agonist = beta2AR agonists driving receptor internalization, primary screen, cell-based, FAP fluorogen, flow cytometry | Am2.2-beta2AR cells | response, % (concentration not given with the values) | hit rate 0.43% among 340,000 | AID 504454, 2011;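 active = response above a set limit, near 3 SD of response in nonfluorescent compounds, cut at about 42% in these data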
Target sequence (P07550 whole entry, looked up): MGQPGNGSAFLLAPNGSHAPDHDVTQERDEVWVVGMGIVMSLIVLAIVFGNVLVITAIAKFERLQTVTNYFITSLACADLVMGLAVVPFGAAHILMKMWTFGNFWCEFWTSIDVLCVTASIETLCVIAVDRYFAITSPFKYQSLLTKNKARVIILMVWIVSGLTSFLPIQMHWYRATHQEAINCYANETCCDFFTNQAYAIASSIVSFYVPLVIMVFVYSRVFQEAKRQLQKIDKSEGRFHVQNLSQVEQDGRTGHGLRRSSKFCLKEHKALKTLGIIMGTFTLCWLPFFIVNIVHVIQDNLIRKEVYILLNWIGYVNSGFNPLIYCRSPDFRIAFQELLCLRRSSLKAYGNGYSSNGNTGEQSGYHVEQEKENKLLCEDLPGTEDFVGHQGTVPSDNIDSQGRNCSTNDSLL
CF NFkB block = inhibitors of PAF-induced NF-kB signaling, primary screen, cell-based, GFP fluorescence, uHTS | KKLEB NF-kB-GFP reporter, GFP fluorescence overnight | inhibition, % at 5 µM | hit rate 0.86% among 360,000 | AID 588850, 2011;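 active = at least 50% inhibition at 5 µM, scaled per plate between neutral and stimulator controls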;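 note: PAF is a Pseudomonas aeruginosa culture filtrate used as stimulus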
MITF TRPM1 inh = inhibitors of MITF-dependent TRPM1 promoter reporter, primary screen, cell-based, SK-MEL-5, single point, luciferase; inhibition, % at 12.5 µM; hit rate 0.83% among 330,000; SK-MEL-5 TRPM1 promoter luciferase, 24 h;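 active = mean inhibition across replicates of 60% or more, whatever share of single replicates reaches that level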
HIF-2a inh = HIF-2a reporter inhibitors, primary screen, luminescence, 786-0 RCC cells. AID 624352, 2012. hit rate 0.72% among 360,000. inhibition, % at 18.8 µM. 786-0 RCC cells HIF-2a reporter, luciferase luminescence, overnight;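 active = inhibition of the luminescence signal of 40% or more relative to plate controls, in a single-dose primary screen at 18.75 µM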
KKLEB cytotox = cytotoxicity in KKLEB CF airway cells, primary screen, cytotoxicity control for CF NF-kB inhibitor project, cell-based, uHTS, fluorescence assay plates | KKLEB CF airway cells viability, ATPlite luminescence, overnight; hits give low values; cells stimulated with P. aeruginosa culture filtrate | activity change (cytotoxicity), % at 5 µM | hit rate 0.36% among 360,000 | AID 602141, 2011;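 active = corrected activity change at or below -50% at 5 µM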
Peg3 promoter = Peg3 promoter-driven luciferase inhibitors, primary screen, cell-based, HeLa, luciferase luminescence; hit rate 1.7% among 360,000; HeLa PEG-Prom luciferase reporter, overnight; inhibition, % at 20 µM;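 active = inhibition of at least 50% at 20 µM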
A number is an active result; 0 = inactive; ? = inconclusive; - = no result shown.

SMILES	Beta2AR agonist	CF NFkB block	MITF TRPM1 inh	HIF-2a inh	KKLEB cytotox	Peg3 promoter
CC(C)(C)c1ccc(C(=O)Nc2nnc(SCC(=O)NCC3CCCO3)s2)cc1 (stereo unspecified)	0	0	0	0	-62	0
CCOC(=O)c1ccc(Oc2nc(SC)nc(N(C)C)n2)cc1	0	0	0	0	0	0
N#Cc1c2ccc([N+](=O)[O-])cc2[n+]([O-])n1-c1ccccc1	0	0	90	0	0	100
CCOC(=O)c1ccc(NC2=CC(=O)C(=O)c3ccccc32)cc1	0	89	75	0	-72	116
Cc1ccc(Cl)cc1N1CCN(C(=O)c2cc3c(=O)[nH]c4ccccc4c3n2C)CC1	0	0	64	0	0	56
CC(=O)NC1=C(NC2CCS(=O)(=O)C2)C(=O)c2ccccc2C1=O (stereo unspecified)	0	0	0	0	0	0
COC(=O)COc1ccc(S(=O)(=O)N2CCN(c3ccc(OC)cc3)CC2)cc1	0	0	0	0	0	0
CCCCn1nnnc1C(c1ccccc1)N1CCN(c2ncccc2C(F)(F)F)CC1 (stereo unspecified)	-	-	-	0	-	-
CCc1nc2ccc(C(=O)N(C)CCCN(C)C)cn2c1N(CC)CCOC	-	0	-	0	0	0
CCc1cc2ccc(C)cc2nc1SCC(=O)Nc1cc(C)on1	0	0	0	0	0	0
O=C(c1ccc(C(F)(F)F)cc1)N(CCCn1ccnc1)C(c1ccccn1)c1nc2ccccc2[nH]1 (stereo unspecified)	-	0	-	0	0	0
CO[C@H]1CN(C)C(=O)c2ccc(NC(=O)C3CCC3)cc2OC[C@H](C)N(CC2CCCCC2)C[C@@H]1C	-	-	-	0	-	-
O=C1c2cccc(OCC(=O)N3CCCc4ccccc43)c2CCN1Cc1ccc(Br)cc1	0	0	0	0	0	58
CC1(C)CC(=O)C2=C(C1)Oc1nc3ccccc3cc1C2C(C#N)C#N (stereo unspecified)	0	64	80	0	0	58
C[C@H](NC(=O)[C@@H]1CCCN1C(=O)[C@@H]1CCCN1C(=O)c1ccc(Cl)cc1)c1ccccc1	-	-	-	0	-	-
Cc1cccc(-n2cnc3c(sc4nc(N5CCOCC5)c5c(c43)CCCC5)c2=O)c1	0	0	0	0	0	0
C=C(CN(C)C)C(=O)c1cc(C)ccc1C	0	0	106.3	90.4	0	99.9
COc1ccc(-c2cc3nc(-c4ccccc4)cc(N4CCC(O)CC4)n3n2)cc1	0	0	0	0	0	0
CCN(CC)C(=O)C1=C(C)N(CCCOC)C(=O)C(CC(=O)NC2CCCC2)C1 (stereo unspecified)	-	0	-	0	0	0
Cc1ccc(CCNC(=O)c2nnc(CS(=O)(=O)c3ccccc3)o2)cc1	0	0	0	0	0	62
CC(=O)OCC(=O)[C@@]1(O)CC[C@H]2[C@@H]3CCC4=CC(=O)C=C[C@]4(C)[C@H]3[C@@H](O)C[C@@]21C	0	80.3	0	0	0	0
COc1ccc(N2CCN(C(=O)c3cc(-c4cc(OC)ccc4OC)nc4ccccc34)CC2)cc1	0	0	0	0	0	0
CCOc1ccc(-c2cc(C(=O)Nc3cccc(C(F)(F)F)c3)[nH]n2)c(C)c1	-	0	-	0	0	0
CN(C)CCNc1nc2sc3c(c2c(=O)n1CCc1ccccc1)CCCCC3	0	0	90	0	0	108
C[n+]1ccc(/C=C/c2ccccc2O)c2ccccc21	0	0	0	0	0	0
SMILES	Beta2AR agonist	CF NFkB block	MITF TRPM1 inh	HIF-2a inh	KKLEB cytotox	Peg3 promoter
Brc1ccc(-c2nc(N/N=C/c3cccnc3)c3ccccc3n2)cc1	0	0	0	0	-70.2	0
Cc1[nH]c2ccccc2c1C(=O)CCl	0	64	?	0	0	93
CCn1c2ccccc2c2nnc(SCCCn3c(=O)[nH]c4ccccc43)nc21	0	0	0	0	0	50
CCOCCn1ccc2c(OCC(=O)Nc3ccc(OC)cc3OC)cccc2c1=O	0	0	0	0	0	51.9
CCOc1ccccc1N1CCN(c2ncnc3scc(-c4ccc(OC)cc4)c23)CC1	0	0	0	0	0	59
CCc1c(C)nc2c(-c3ccccc3)c(-c3ccccc3)[nH]n2c1=O	0	0	0	0	0	53
